# Results from PubChem BioAssay.
# The source made the active and inactive calls. The rule behind the calls is not given here.
# Biological target: Pantothenate synthetase (Mycobacterium tuberculosis (strain ATCC 25618 / H37Rv)) (UniProt P9WIL5)
# Test: Coupled enzyme confirmation of inhibitors against recombinant Mtb PanC (AID 375);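 note: 0% = full reaction with vehicle and 100% = no enzyme background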
# Conditions: coupled enzyme assay; at 10 µM, hits give high values
# Pantothenate synthetase (Mycobacterium tuberculosis (strain ATCC 25618 / H37Rv)), sequence (P9WIL5 whole entry, looked up): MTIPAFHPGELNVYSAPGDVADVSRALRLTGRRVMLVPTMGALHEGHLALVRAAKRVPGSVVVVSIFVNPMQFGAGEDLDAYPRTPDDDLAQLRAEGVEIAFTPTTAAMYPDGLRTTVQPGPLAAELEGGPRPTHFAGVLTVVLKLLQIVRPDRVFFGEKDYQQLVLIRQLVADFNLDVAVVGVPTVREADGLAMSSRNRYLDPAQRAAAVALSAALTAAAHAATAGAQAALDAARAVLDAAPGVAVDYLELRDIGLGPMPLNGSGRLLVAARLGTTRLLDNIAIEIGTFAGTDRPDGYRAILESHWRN
row,SMILES,inhibition
1,COc1ccccc1C(=O)N1CCN(C(=O)COc2cccc(C)c2)CC1,3% (inactive)
2,O=C(Nc1ccc(Cc2ccncc2)cc1)C1CC1,0% (inactive)
3,COc1ccc(C(F)(F)F)cc1NC(=O)c1nc2nc(C)cc(C(F)F)n2n1,1% (inactive)
4,CC12CN3CC(C)(CN(C1)C3c1cc(Br)ccc1O)C2=O (stereo not given),0% (inactive)
5,Cc1csc(OCc2ccc(C#N)cc2)n1,0% (inactive)
6,COc1ccccc1-c1nc(SCc2ccccn2)n[nH]1,0% (inactive)
7,CCOC(=O)Cn1c(CN2CCN(c3cccc(Cl)c3)CC2)nc2c1c(=O)[nH]c(=O)n2C,0% (inactive)
8,CCOC(=O)c1nnc2ccnn2c1N,0% (inactive)
9,CCCNCC(O)COc1ccccc1C(=O)CCc1ccccc1 (stereo not given),0% (inactive)
10,COc1cc2c(cc1NC(=O)CSc1nnc(Cc3cccs3)n1C)oc1ccccc12,6% (inactive)
11,Cc1noc(C)c1COC(=O)c1ccccc1Oc1ccccc1,0% (inactive)
12,CN(Cc1ccccc1)C(=O)CNC(=O)Cn1cnc2ccccc2c1=O,0% (inactive)
13,O=S1(=O)C=CC(Nc2cccc(Cl)c2)C1 (stereo not given),0% (inactive)
14,Cc1ccc(-c2nnc(SCC(=O)N3c4ccccc4NC(=O)C3(C)C)n2N)cc1,1% (inactive)
15,CO[C@@]1(NC(=O)CSCC#N)C(=O)N2C(C(=O)O)=C(CSc3nnnn3C)CS[C@@H]21,0% (inactive)
16,Cc1nc(C)c2c(c1C(F)(F)F)-c1ccccc1C2(F)F,0% (inactive)
17,CCCCOCCCNC(=O)c1cccs1,0% (inactive)
18,O=C(CSc1nnc(Cc2cccs2)n1Cc1ccco1)Nc1cccc(Cl)c1,0% (inactive)
19,CCOC(=O)c1ccc(CC2S/C(=C(\C#N)C(C)=O)NC2=O)cc1 (stereo not given),10% (inactive)
20,CC(C)OC(=O)CSc1nnc(Cc2ccccc2)n1Cc1ccco1,8% (inactive)

row,SMILES,inhibition
1,Cc1ccc(-c2noc(C3CCCN(C(=O)c4ccc(F)cc4F)C3)n2)cc1 (stereo not given),0% (inactive)
2,COc1ccccc1NC1=NC(c2ccc(Cl)cc2)N=C(N)N1 (stereo not given),0% (inactive)
3,COc1cccc(-c2nc(CSCC(=O)N3CCc4ccccc43)c(C)o2)c1,0% (inactive)
4,COCCN1C(=O)C(=O)/C(=C(/O)c2ccc(OC(C)C)cc2)C1c1cccnc1 (stereo not given),0% (inactive)
5,CCC(=O)OC1(C#CCOc2ccc(OC)cc2)CCN(C)CC1,0% (inactive)
6,CNCCC(Oc1ccc(C(F)(F)F)cc1)c1ccccc1 (stereo not given),4% (inactive)
7,CCC(CC)C(=O)Nc1cccc(C(=O)NCc2ccco2)c1,6% (inactive)
8,COc1ccccc1-c1nnc(SCC(=O)N2CC(C)CC(C)C2)o1 (stereo not given),4% (inactive)
9,O=C(Cc1cccs1)Nc1ccccc1NC(=O)Cc1cccs1,0% (inactive)
10,COc1ccc(N2CCN(CCNC(=O)CCS(=O)(=O)c3cccc4nsnc34)CC2)cc1,0% (inactive)
11,CC(C)Cn1c(=O)c(C2=NS(=O)(=O)c3ccccc3N2)c(O)c2ccccc21,2% (inactive)
12,CCCC(CCC)n1[nH]c(=O)c2c(C)cc(C)nc21,0% (inactive)
13,N#CC1=C(N)Oc2n[nH]c(-c3ccncc3)c2C1c1ccsc1 (stereo not given),0% (inactive)
14,Nc1nc(Cl)nc2c1ncn2[C@H]1C[C@H](O)[C@@H](CO)O1,0% (inactive)
15,CSc1cccc(NS(=O)(=O)c2ccccc2)c1,0% (inactive)
16,Cc1ccccc1CSCC(=O)c1c(N)n(C)c(=O)n(C)c1=O,2% (inactive)
17,COc1ccc(S(=O)(=O)Nc2cc(C)on2)cc1OC,0% (inactive)
18,CC1(C)NC(=O)N(CCOc2cccc(Cl)c2Cl)C1=O,0% (inactive)
19,CCOc1ccc(N2C(=O)CC(N3CC(C)OC(C)C3)C2=O)cc1 (stereo not given),0% (inactive)
20,CCCC(=O)O[C@]1(C(=O)CCl)[C@@H](C)C[C@H]2[C@@H]3CCC4=CC(=O)C=C[C@]4(C)[C@@]3(F)C(=O)C[C@@]21C,0% (inactive)
